Test results published in PubChem BioAssay AID1159580 (chemical genetic matrix, 2015).
Among all 5,500 compounds or so, about 2,000 (36%) were called active. Not shown: some 18% with an inconclusive outcome. Rule as the data show it: active = normalized growth mostly below about 0.91 (no sharp cut-off); inconclusive = no clear call, values can overlap the other calls; inactive = mostly above about 0.92. This is one part of the list.

Assay: chemical genetic growth profiling, strain panel (AID 1159580);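 also: tested at 20 µM; growth read once vehicle control cultures reached saturation at 30 °C; 1 = growth at the plate median or of vehicle wells; lower values mean less growth of the strain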
Conditions: S. cerevisiae deletion strains, growth OD

Measured: normalized growth

CCCCCCCCCCCC1=C(O)C(=O)C=C(O)C1=O
active: locus YAL013W, strain DEP1, hits give low values 0.662 | locus YAL021C, strain ccr4, hits give low values 0.835 | locus YAL026C, strain drs2, hits give low values 0.394 | locus YAL030W, strain snc1, hits give low values 0.889 | locus YBL061C, strain skt5, hits give low values 0.795 | locus YBR009C, strain hhf1, hits give low values 0.853 | locus YBR023C, strain chs3, hits give low values 0.815 | locus YBR171W, strain sec66, hits give low values 0.853 | locus YBR231C, strain swc5, hits give low values 0.77 | locus YBR279W, strain paf1, hits give low values 0.762 | locus YCL011C, strain gbp2, hits give low values 0.822 | locus YCL016C, strain dcc1, hits give low values 0.886 | locus YCL029C, strain bik1, hits give low values 0.89 | locus YCL061C, strain MRC1, hits give low values 0.628 | locus YCL069W, strain vba3, hits give low values 0.538 | locus YCR088W, strain abp1, hits give low values 0.723 | locus YDL035C, strain GPR1, hits give low values 0.525 | locus YDL074C, strain BRE1, hits give low values 0.365 | locus YDL185W, strain tfp1, hits give low values 0.503 | locus YDL192W, strain arf1, hits give low values 0.834 | locus YDR001C, strain nth1, hits give low values 0.786 | locus YDR069C, strain doa4, hits give low values 0.692 | locus YDR101C, strain arx1, hits give low values 0.871 | locus YDR137W, strain rgp1, hits give low values 0.81 | locus YDR150W, strain NUM1, hits give low values 0.673 | locus YDR159W, strain sac3, hits give low values 0.822 | locus YDR162C, strain NBP2, hits give low values 0.338 | locus YDR195W, strain ref2 0.853 | locus YDR297W, strain sur2, hits give low values 0.87 | locus YDR334W, strain swr1, hits give low values 0.259 | locus YDR335W, strain msn5, hits give low values 0.599 | locus YDR392W, strain spt3, hits give low values 0.16 | locus YDR502C, strain sam2, hits give low values 0.886 | locus YEL003W, strain gim4, hits give low values 0.851 | locus YEL037C, strain rad23, hits give low values 0.467 | locus YEL061C, strain CIN8 (second series), hits give low values 0.493 | locus YEL061C, strain CIN8, hits give low values 0.665 | locus YER015W, strain faa2, hits give low values 0.748 | locus YER111C, strain swi4, hits give low values 0.265 | locus YER155C, strain BEM2 (second series), hits give low values 0.615 | locus YFR010W, strain ubp6, hits give low values 0.507 | locus YGL078C, strain dbp3, hits give low values 0.822 | locus YGL086W, strain mad1, hits give low values 0.798 | locus YGL167C, strain pmr1, hits give low values 0.882 | locus YGL173C, strain kem1, hits give low values 0.703 | locus YGL227W, strain vid30, hits give low values 0.909 | locus YGL253W, strain hxk2, hits give low values 0.359 | locus YGR078C, strain PAC10, hits give low values 0.684 | locus YGR135W, strain pre9, hits give low values 0.888 | locus YHR013C, strain ard1, hits give low values 0.743 | locus YHR027C, strain rpn1, hits give low values 0.605 | locus YHR030C, strain SLT2, hits give low values 0.596 | locus YHR129C, strain ARP1, hits give low values 0.67 | locus YHR142W, strain chs7, hits give low values 0.274 | locus YHR200W, strain rpn10, hits give low values 0.89 | locus YIL066C, strain RNR3, hits give low values 0.856 | locus YIL125W, strain kgd1, hits give low values 0.623 | locus YJL092W, strain hpr5, hits give low values 0.684 | locus YJL095W, strain BCK1 (second series), hits give low values 0.88 | locus YJL095W, strain BCK1, hits give low values 0.68 | locus YJL115W, strain asf1, hits give low values 0.72 | locus YJL154C, strain vps35, hits give low values 0.521 | locus YJL164C, strain tpk1, hits give low values 0.83 | locus YJL166W, strain qcr8, hits give low values 0.792
inactive: locus YBR021W, strain FUR4, hits give low values 0.916 | locus YBR229C, strain ROT2, hits give low values 1 | locus YDL005C, strain med2, hits give low values 0.961 | locus YDL040C, strain nat1, hits give low values 0.95 | locus YDL101C, strain DUN1, hits give low values 0.994 | locus YDL134C, strain PPH21, hits give low values 0.956 | locus YDR318W, strain mcm21, hits give low values 0.955 | locus YDR388W, hits give low values 0.98 | locus YER016W, strain bim1, hits give low values 0.944 | locus YER110C, hits give low values 0.976 | locus YER155C, strain BEM2, hits give low values 0.925 | locus YER167W, strain BCK2, hits give low values 0.952 | locus YGL240W, strain doc1, hits give low values 0.923 | locus YGL248W, strain PDE1, hits give low values 0.92 | locus YGR252W, strain gcn5, hits give low values 0.95 | locus YHR079C, strain IRE1 (second series), hits give low values 0.991 | locus YHR094C, strain hxt1, hits give low values 0.994 | locus YIL073C, strain SPO22, hits give low values 0.933 | locus YIR030C, strain dcg1, hits give low values 0.972 | locus YJL129C, strain trk1, hits give low values 0.999 | locus YJL134W, strain LCB3, hits give low values 0.984
